Source: PubChem BioAssay AID1159580 (chemical genetic matrix, 2015)
Where “and” joins values, the source holds several entries; their conditions need not be identical. Equal entries are not always repeated. Among all 5,500 compounds or so, about 2,000 (36%) were called active. About 18% were inconclusive and are not listed. No stated cut-off is given here; in the data, active means normalized growth mostly below about 0.91 (no sharp cut-off); inconclusive means no clear call, values can overlap the other calls; inactive means mostly above about 0.92. Some of the results follow.

Assay: chemical genetic growth profiling, strain panel (AID 1159580);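 further: tested at 20 µM; growth read once vehicle control cultures reached saturation at 30 °C; 1 = growth at the plate median or of vehicle wells; lower values mean less growth of the strain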
Settings: S. cerevisiae deletion strains, growth OD

Measured: normalized growth

NC(Cn1ccc(=O)c(O)c1)C(=O)O (configuration not stated)
inactive: locus YAL013W, strain DEP1, hits give low values 1.01 | locus YAL021C, strain ccr4, hits give low values 1 | locus YAL026C, strain drs2, hits give low values 1.04 | locus YAL030W, strain snc1, hits give low values 1.01 | locus YBL061C, strain skt5, hits give low values 1.03 | locus YBR009C, strain hhf1, hits give low values 0.992 | locus YBR021W, strain FUR4, hits give low values 1.01 | locus YBR023C, strain chs3, hits give low values 1.03 | locus YBR171W, strain sec66, hits give low values 1.03 | locus YBR229C, strain ROT2, hits give low values 1.02 | locus YBR231C, strain swc5, hits give low values 1.01 | locus YBR279W, strain paf1, hits give low values 1.03 | locus YCL011C, strain gbp2, hits give low values 1.03 | locus YCL016C, strain dcc1, hits give low values 1.04 | locus YCL029C, strain bik1, hits give low values 0.98 | locus YCL061C, strain MRC1, hits give low values 1.01 | locus YCL069W, strain vba3, hits give low values 1.01 | locus YCR088W, strain abp1, hits give low values 1.02 | locus YDL005C, strain med2, hits give low values 1.03 | locus YDL035C, strain GPR1, hits give low values 1.03 | locus YDL040C, strain nat1, hits give low values 1.02 | locus YDL074C, strain BRE1, hits give low values 1.03 | locus YDL101C, strain DUN1, hits give low values 1.02 | locus YDL134C, strain PPH21, hits give low values 1.01 | locus YDL185W, strain tfp1, hits give low values 0.978 | locus YDL192W, strain arf1, hits give low values 0.994 | locus YDR001C, strain nth1, hits give low values 1.02 | locus YDR069C, strain doa4, hits give low values 1.02 | locus YDR101C, strain arx1, hits give low values 1 | locus YDR137W, strain rgp1, hits give low values 1.05 | locus YDR150W, strain NUM1, hits give low values 1.01 | locus YDR159W, strain sac3, hits give low values 0.943 | locus YDR162C, strain NBP2, hits give low values 1.02 | locus YDR195W, strain ref2 1.01 | locus YDR297W, strain sur2, hits give low values 0.998 | locus YDR318W, strain mcm21, hits give low values 0.992 | locus YDR334W, strain swr1, hits give low values 1.02 | locus YDR335W, strain msn5, hits give low values 1.03 | locus YDR388W, hits give low values 0.993 | locus YDR392W, strain spt3, hits give low values 0.959 | locus YDR502C, strain sam2, hits give low values 1.01 | locus YEL003W, strain gim4, hits give low values 1 | locus YEL037C, strain rad23, hits give low values 1.02 | locus YEL061C, strain CIN8 (second series), hits give low values 1.03 | locus YEL061C, strain CIN8, hits give low values 1.01 | locus YER015W, strain faa2, hits give low values 1.01 | locus YER016W, strain bim1, hits give low values 1.05 | locus YER110C, hits give low values 0.969 | locus YER111C, strain swi4, hits give low values 1.02 | locus YER155C, strain BEM2 (second series), hits give low values 1.01 | locus YER155C, strain BEM2, hits give low values 1.01 | locus YER167W, strain BCK2, hits give low values 1.03 | locus YFR010W, strain ubp6, hits give low values 0.994 | locus YGL078C, strain dbp3, hits give low values 1.01 | locus YGL086W, strain mad1, hits give low values 1 | locus YGL167C, strain pmr1, hits give low values 1.02 | locus YGL173C, strain kem1, hits give low values 1 | locus YGL227W, strain vid30, hits give low values 1.05 | locus YGL240W, strain doc1, hits give low values 1 | locus YGL248W, strain PDE1, hits give low values 1.02 | locus YGL253W, strain hxk2, hits give low values 1.03 | locus YGR078C, strain PAC10, hits give low values 1.02 | locus YGR135W, strain pre9, hits give low values 1.02 | locus YGR229C, strain SMI1, hits give low values 1.02 | locus YGR252W, strain gcn5, hits give low values 1.07 | locus YHR013C, strain ard1, hits give low values 1.05 | locus YHR027C, strain rpn1, hits give low values 1.02 | locus YHR030C, strain SLT2, hits give low values 1.01 and 1.02 | locus YHR079C, strain IRE1 (second series), hits give low values 0.988 | locus YHR079C, strain IRE1, hits give low values 1.04 | locus YHR094C, strain hxt1, hits give low values 0.996 | locus YHR129C, strain ARP1, hits give low values 1.01 | locus YHR142W, strain chs7, hits give low values 1.03 | locus YHR200W, strain rpn10, hits give low values 0.991 | locus YIL066C, strain RNR3, hits give low values 1.02 | locus YIL073C, strain SPO22, hits give low values 0.978 | locus YIL125W, strain kgd1, hits give low values 1 | locus YIR030C, strain dcg1, hits give low values 0.986 | locus YJL092W, strain hpr5, hits give low values 1.01 | locus YJL095W, strain BCK1 (second series), hits give low values 1.03 | locus YJL095W, strain BCK1, hits give low values 1.02 and 1.01 | locus YJL115W, strain asf1, hits give low values 1.02 | locus YJL129C, strain trk1, hits give low values 1.03 | locus YJL134W, strain LCB3, hits give low values 1.01 | locus YJL154C, strain vps35, hits give low values 1.01 | locus YJL164C, strain tpk1, hits give low values 0.996 | locus YJL166W, strain qcr8, hits give low values 1.01 | locus YJL168C, strain set2, hits give low values 0.99 | locus YJL187C, strain SWE1 (second series), hits give low values 1.01 | locus YJL187C, strain SWE1, hits give low values 1.01 | locus YJR043C, strain POL32, hits give low values 1.01 | locus YJR066W, strain TOR1, hits give low values 0.98
